A selection: hits, their analogues and other compounds. The true share with any hit is near 4%.
Gli-Sufu block = blocks Gli-Sufu signaling in a luciferase reporter; Sufu-KO-LIGHT fibroblasts, Gli luciferase reporter luminescence; inhibition, % at 5 µM; hit rate 0.74% among 340,000;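 active means inhibition above about 55%, limit read from the data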;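 further: 0% = DMSO-treated cells and 100% = wells with medium but no cells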
Mdm2 MdmX PPI = inhibitors of human Mdm2/MdmX interaction; SaOS-2 split-luciferase Mdm2/MdmX complementation, luminescence; inhibition, % at 8 µM; hit rate 3% among 330,000; AID 485346;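 active means inhibition of at least 50% at 8 µM in the primary screen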
Target sequence (O15151 whole entry, looked up): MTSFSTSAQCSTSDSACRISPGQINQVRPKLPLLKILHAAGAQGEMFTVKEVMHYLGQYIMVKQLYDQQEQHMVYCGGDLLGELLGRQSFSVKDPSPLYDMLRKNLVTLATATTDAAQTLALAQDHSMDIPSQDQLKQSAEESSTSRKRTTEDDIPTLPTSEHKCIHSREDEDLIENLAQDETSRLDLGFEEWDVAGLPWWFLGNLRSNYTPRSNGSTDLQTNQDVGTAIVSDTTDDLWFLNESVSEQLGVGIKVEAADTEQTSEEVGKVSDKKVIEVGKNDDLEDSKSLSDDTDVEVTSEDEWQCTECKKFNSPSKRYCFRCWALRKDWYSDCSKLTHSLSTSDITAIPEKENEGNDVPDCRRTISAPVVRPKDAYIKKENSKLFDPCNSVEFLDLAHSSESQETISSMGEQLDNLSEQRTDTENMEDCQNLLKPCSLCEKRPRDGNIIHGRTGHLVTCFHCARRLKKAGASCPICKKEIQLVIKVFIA
Target sequence (Q00987 whole entry, looked up): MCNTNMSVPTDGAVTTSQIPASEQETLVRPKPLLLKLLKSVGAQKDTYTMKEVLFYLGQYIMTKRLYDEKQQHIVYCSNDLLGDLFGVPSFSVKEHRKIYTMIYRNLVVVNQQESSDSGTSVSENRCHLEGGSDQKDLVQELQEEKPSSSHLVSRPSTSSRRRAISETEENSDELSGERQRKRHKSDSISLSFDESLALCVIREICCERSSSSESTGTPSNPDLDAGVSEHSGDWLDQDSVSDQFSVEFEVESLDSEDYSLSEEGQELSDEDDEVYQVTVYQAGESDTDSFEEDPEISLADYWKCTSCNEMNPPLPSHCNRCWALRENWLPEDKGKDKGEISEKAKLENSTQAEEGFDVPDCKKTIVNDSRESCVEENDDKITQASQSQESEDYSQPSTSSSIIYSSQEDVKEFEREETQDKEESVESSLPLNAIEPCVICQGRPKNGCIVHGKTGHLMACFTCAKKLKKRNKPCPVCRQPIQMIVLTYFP
Beta cell apopt = blocks beta cell apoptosis; protection from apoptosis, % (no concentration beside the values); hit rate 0.8% among 300,000; INS-1E cytokine-induced death, ATP luminescence, 48 h; percent of positive-control rescue, neutral wells zero;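 active means Every replicate reaches about 75%, or at least half do and their mean reaches it too, limit read from the data; inconclusive means At least half of replicates reach the limit but their mean does not; inactive means Under half of replicates reach the limit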;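 further: 0% = cytokine-treated negative control wells and 100% = positive control rescue; higher means more ATP so stronger rescue from cytokine killing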
CSC inhib = blocks cancer stem cells. cancer stem cell-like cells viability, luminescence. inhibition, % at 7.5 µM. hit rate 1.1% among 300,000; in the data active means inhibition above about 75%; inconclusive means no clear call, values can overlap the other calls; tested in HMLE shEcad cells
PAX8 inh HTS = PAX8 transcriptional activity inhibition; AID 652154; inhibition, % at 12.6 µM; RMG-I TPO-luciferase reporter, SteadyGlo, 24 h; hit rate 1.2% among 360,000;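 active means mean replicate inhibition at least 60% with every replicate also reaching 60%; inconclusive means only one of the two criteria is met; inactive means mean below 60% and not all replicates reaching 60%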;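 further: luciferase light reporting Pax8 driven TPO promoter activity; plate controls were median of neutral control wells for no effect and mitoxantrone controls for full effect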
Shn3 inh set2 = Schnurri-3 reporter inhibition in Clone20 osteoblasts; Clone20 osteoblast Shn3 3'UTR firefly luciferase, 24 h; inhibition, % at 12.5 µM; hit rate 0.52% among 360,000; AID 588674;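 active means mean inhibition of at least 75% with every replicate also reaching 75%; inconclusive means mean inhibition at least 75% but some replicate below; inactive means mean inhibition below 75%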;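 further: 0% = median of neutral control wells and 100% = pilot-screen positive control compound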
Mdm2 MdmX conf = confirmation of human Mdm2/MdmX interaction inhibitors; shares compounds with Mdm2 MdmX PPI; Mdm2-MdmX binding, luminescent assay; hit rate 55% among 10,000; inhibition, % at 8 µM; in the data active means inhibition above about 40%
FLuc counter = full-length luciferase inhibition in Mdm2/MdmX counter-screen | shares compounds with Mdm2 MdmX PPI | SaOS-2 full-length luciferase counterscreen, luminescence | inhibition, % at 8 µM | hit rate 77% among 6,200 | AID 504607;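 active means mean inhibition at 8 µM reaching about 37%, which flags the compound as non-specific, limit read from the data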;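 further: p53-null SaOS-2 cells with luciferase driven by a doxycycline-inducible promoter; compound on cells about two nights before reading with doxycycline added after day one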
* marks the source's active call; other numbers are inactive results; ? = inconclusive; . = no result given.

SMILES | Gli-Sufu block | Mdm2 MdmX PPI | Beta cell apopt | CSC inhib | PAX8 inh HTS | Shn3 inh set2 | Mdm2 MdmX conf | FLuc counter
C#CCn1c(=NC(=O)c2cccs2)sc2cccc(OCC)c21 | -5.7 | 64.4* | 3.9 | -14.4 | -23.7 | 22.1 | -3.7 | .
CC1=CC(C)(C)Nc2ccc(OC(=O)c3ccco3)cc21 | 8.8 | 72.1* | -20.4 | 39.1 | . | 9.0 | 22.1 | .
COc1cc(/C=N/Nc2nc(Nc3ccccc3)nc(N3CCOCC3)n2)ccc1OC(=O)c1ccco1 | 20.1 | 51.9* | -4.0 | 13.7 | -22.5 | 36.0 | 21.2 | .
COc1ccc(S(=O)(=O)N2CCCCN3[C@H](CO)[C@H](c4ccc(C#CCC(C)C)cc4)[C@@H]3C2)cc1 | . | . | . | . | 26.2 | . | . | .
COc1cccc(C(C[N+](=O)[O-])c2c(C)[nH]n(-c3ccccc3)c2=O)c1 (stereo not given) | 1.0 | 65.2* | 6.0 | -12.2 | 14.3 | -11.9 | 25.4 | .
CCC(=O)N1[C@H](C(=O)NCc2ccccc2F)[C@@H](CO)[C@@H]2Cn3c(cccc3=O)[C@@H]21 | . | . | . | . | -11.8 | . | . | .
CCN1C(=O)c2cccc3c(S(=O)(=O)Nc4ccccc4)ccc1c23 | 42.2 | 81.2* | -9.5 | 0.2 | . | -13.6 | 73.0* | 70.3*
CCCCCCSc1cccc(-c2nc3ccc(C)cn3c2NC2CCCCC2)c1 | -1.5 | 25.1 | 1.2 | 59.8 | -2.5 | -9.6 | . | .
COc1ccc(NC(=O)N(C)C[C@H]2Oc3c(NS(=O)(=O)c4ccccc4)cccc3C(=O)N([C@@H](C)CO)C[C@H]2C)cc1 | . | . | . | . | -5.2 | . | . | .
CC(C)(C)c1nn(-c2ccccc2)c2[nH]c(=O)c(CNCc3ccc4c(c3)OCO4)cc12 | -0.6 | 91.7* | . | . | . | 13.8 | 80.5* | 63.5*
CCc1ccc(-c2nc(CN3CCC(C(=O)NCc4ccccc4OC)CC3)c(C)o2)cc1 | -13.4 | 57.0* | 13.5 | 5.5 | 30.6 | 57.6 | 24.9 | .
C[C@H](CO)N1C[C@H](C)[C@H](CN(C)S(=O)(=O)c2cccc(F)c2)Oc2ncccc2C1=O | . | . | . | . | -6.4 | . | . | .
COc1ccccc1NC(=O)N(C)C[C@H]1OCc2ccccc2-c2ccccc2C(=O)N([C@H](C)CO)C[C@H]1C | . | . | . | . | -26.0 | . | . | .
O=C1C=C(c2ccccc2)C[C@H](c2cccs2)[C@H]1n1nnc([N+](=O)[O-])n1 | 2.0 | 70.7* | 52.4 | . | 76.0* | 34.8 | 56.6* | 60.0*
Clc1ccc(C2=Nn3c(nnc3-c3n[nH]c4c3CCC4)SC2)cc1 | 34.5 | 85.3* | 15.6 | 45.9 | . | 7.4 | 68.5* | 44.5*
C[C@@H](C(=O)Nc1ccc2c(c1)OCCO2)n1c(=O)[nH]c2ccccc2c1=O | 45.5 | 61.8* | . | 15.6 | -91.8 | 10.4 | 81.0* | 76.2*
CCCNC(=O)C[C@@H]1CC[C@H]2[C@@H](COc3ccc(NC(=O)Nc4ccccc4)cc3C(=O)N2C)O1 | . | . | . | . | 8.2 | . | . | .
CCc1nnc(NC(=O)CCS(=O)(=O)Cc2ccccc2)s1 | 24.9 | 46.1 | 1.5 | 4.7 | 8.3 | -1.0 | . | .
COc1ccc(-c2csc(NC(=O)c3ccccc3NS(=O)(=O)c3ccc(C)cc3)n2)cc1 | 47.9 | 83.5* | 44.3 | 6.6 | 0.5 | 42.3 | 64.5* | 54.1*
COc1ccc(/C=N/Nc2cc(C)nc3ccc(OC)cc23)c(OC)c1 | 33.5 | 100.0* | 116.8* | 101.2* | 87.1* | 96.3* | 99.3* | 51.5*
CO[C@@H]1CN(C)C(=O)c2cc(NC(=O)C3CC3)ccc2OC[C@H](C)N(Cc2ccc(F)cc2)C[C@H]1C | . | . | . | . | 11.6 | . | . | .
O=C([C@H]1[C@H](CO)[C@H]2Cn3c(ccc(-c4cccnc4)c3=O)[C@@H]1N2CCC(F)(F)F)N1CCCCC1 | . | . | . | . | -10.2 | . | . | .
Cc1ccc(-n2c(C)cc(C(=O)COc3cccnc3[N+](=O)[O-])c2C)cc1 | 34.9 | 43.2 | 7.3 | 2.3 | -9.9 | 43.0 | . | .
CO/N=C/C(=N\Nc1ccc(C)cc1)C(=O)c1ccc(OC)cc1 | 5.5 | 54.7* | 19.6 | 73.3 | . | 26.5 | 58.4* | 64.8*
CCC(=O)N1[C@H](CO)[C@@H]2c3ccccc3N(C(=O)Nc3cccc(Cl)c3)C[C@@H]21 | . | . | . | . | 1.3 | . | . | .
O=[N+]([O-])c1cc(Br)c(Nc2ccccc2)c([N+](=O)[O-])c1 | -4.3 | 92.2* | 68.0 | 38.7 | 83.9* | 29.1 | 49.6* | 79.3*

Compound activity (PubChem BioAssay)
